p53 reactivator: qHTS assay for re-activators of p53 using a Luc reporter; H1299 p53-A138V BP100-luciferase reporter, luminescence, 24 h; 0.063% of 320,000 active; Potency, µM (doses to about 92.2 µM), inactives show top-dose activity change, positive = activation, actives largely listed as activators; also: potency is read from the fitted curve at half-maximal effect; % of control where 0% means no effect; nearly all actives have a fitted effect of over 45% in size
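H1299 (p53-null), stable ts p53-A138V + BP100-Luc; 1000 cells/well, Opti-MEM/10% FBS; cpd 4 pt, 1:5; 24 h, 37 deg C, 5% CO2; detection reagent 10 min RT; luminescence.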
IL-2 act: qHTS of IL-2 Activators. IL-2 activation reporter assay, cell-based qHTS; stimulated with anti-CD3/CD4/CD28 beads; in transgenic mouse T cells. activation, % (series mostly up to about 46 µM). 0.065% of 360,000 active; in the data active = activation above about 50%; inconclusive = mostly about 30% to 49%; also: 0% is about no effect
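Screening format: compound pinned onto unstimulated transgenic mouse T cells, 60 min incubation, then anti-CD3/anti-CD4/anti-CD28 bead stimulation for 18 hours at 37 degrees C, followed by EGFP and DsRed detection.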
Mito fusion act: qHTS Assay for Small Molecule Inhibitors of Mitochondrial Division or Activators of Mitochondrial Fusion; S. cerevisiae fusion-defective mutant growth rescue, CellTiterGlo 48 h; Potency, µM (highest dose often 46.1 µM), inactives show top-dose growth rescue (activation), usual class: activators; 0.23% of 320,000 active; also: potency is read from the fitted curve at half-maximal effect; % of control where 0% means no effect; nearly all actives have a fitted effect of over 45% in size
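Compounds are tested for their ability to restore growth of mitochondrial fusion-defective yeast strains at non-permissive 37C in YPEG medium over 48 hours. Viability is quantified by luciferase luminescence.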
BRCA1 expr up: qHTS Assay to Identify Small Molecule Activators of BRCA1 Expression; MCF7-BRCA1-FFLuc reporter, luminescence, 48 h; response scale: scaled: vehicle 0%, 10 µM genistein 100%; Potency, µM (doses to about 46.1 µM), for inactives: at the highest dose activation, usual class: activators; 1.1% of 380,000 active; also: potency is read from the fitted curve at half-maximal effect; nearly all actives have a fitted effect of over 80% in size
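MCF7-BRCA1-FFLuc, 2000 cells/well; 2 h attach, 37 °C/5% CO2; compound 48 h; luciferase substrate 15 min; luminescence end-point. Norm. to genistein 10 microM max activation and DMSO; concentration-response curves fitted.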
TCR act: Activators of T cell receptors: qHTS campaign; primary human leukocytes, anti-CD3, IL-2 HTRF, 48 h; Potency, µM (titrated, usually from 9.22 µM), for inactives: at the top dose activation of IL-2 secretion, hits mostly activators; 330,000 tested, under 10 active; AID 504894, 2011; also: % of control where 0% means no effect
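Primary human leukocytes incubated 48 hr with anti-CD3 beads plus compound, without co-stimulation. Secreted IL-2 measured by HTRF (europium cryptate/d2 anti-IL-2 pair, 320 nm excitation, 665 nm emission).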
Numbers without * were called inactive; ? = inconclusive; nt = no result shown; [ ] = dose if it differs, or a comment. An excerpt weighted towards active compounds, which were near 1.3% of everything screened. Unless noted, calls follow the shape of the dose curve; as a rule, active = well fitted curve in the direction sought with a large enough effect; inconclusive = small, poorly fitted or top-dose-only effect, or another doubt; inactive = no such curve, though single readings can be large; an effect the other way counts as inactive or inconclusive.

SMILES | p53 reactivator | IL-2 act | Mito fusion act | BRCA1 expr up | TCR act
CCCCNC(=O)c1ccc2nc(-c3cccs3)c(-c3cccs3)nc2c1 | nt | nt | nt | -2% | nt
Cc1ccc(S(=O)(=O)N2CCN(c3ccnc(-c4cccs4)n3)CC2)cc1 | nt | nt | nt | -1% | nt
COc1ccc(OCCC(=O)N2CCCCC2)cc1 | 27% | 1 | -4% | 11µM* | 2%
Brc1ccc(/C=C2\C=Cc3ccccc32)cc1 | nt | nt | nt | -1% | nt
C(=C\c1ccc2ccccc2n1)/c1cccnc1 | nt | nt | nt | -58% | nt
Cc1ccc(C)c(CN2C(=O)c3ccccc3S(=O)c3ccc(C(=O)NCc4ccco4)cc32)c1 (stereo not given) | nt | nt | nt | -56% | nt
CN(C)c1cc2c3ccccc3ccc2c2ccccc12 | nt | nt | nt | 0% | nt
CC(=O)Cn1cnc2c(sc3nc(C)cc(C)c32)c1=O | 13% | -1 | -8% | 11µM* | 0%
O=C(Nc1ccc2nc(-c3ccc(Br)o3)[nH]c2c1)c1ccco1 | 3% | -2 | 2% | 6.3µM* | 8%
Cc1oc2ncn(CC(C)C)c(=O)c2c1C(=O)NC(C)c1ccccc1 (stereo not given) | nt | nt | nt | -49% | nt
CCS(=O)(=O)N1CCc2cc(C(=O)Nc3ccc(Br)cc3F)ccc21 | nt | nt | nt | 1% | nt
Cc1cc(C)cc(NC(=O)c2cc(C)nc3c2c(C)nn3-c2ccccc2)c1 | nt | nt | nt | -11% | nt
Cc1n[nH]c(C)c1S(=O)(=O)N(CC(=O)NCc1ccccc1Cl)c1ccc(C(C)C)cc1 | nt | nt | nt | -36% | nt
O=C(NCCc1ccccc1)c1ccc(-c2cccnc2)c2ccoc12 | nt | 0 | nt | 7.1µM* | nt
CN(C)c1ccc(C=Cc2ccnc3c(O)cccc23)cc1 | nt | 148* | nt | -64% | nt
Cc1ccc(NC(=O)Cn2c(=O)nc(-c3ccccc3F)c3cc(Cl)ccc32)c(Br)c1 | nt | nt | nt | -10% | nt
COc1cccc(C(=O)N(C)C(C)c2nc3ccccc3s2)c1 (stereo not given) | -3% | -1 | 14% | 9% | -6%
COc1ccc(OC)c(NC(=O)/C=C/c2ccccc2[N+](=O)[O-])c1 | -3% | 3 | 9% | -26% | -6%[46.1 µM]
CN(C(=O)c1ccc2c(c1)N(Cc1ccccc1F)C(=O)c1ccccc1S2(=O)=O)C1CCCCC1 | nt | nt | nt | -31% | nt
Cn1cccc1C(=O)NCCc1ccc(Cl)cc1 | 23% | 2 | 7% | 7.1µM* | 0%
C#CCNC(=O)/C=C/c1ccc(OC)cc1 | ? | 0 | -1% | 13µM* | 8%
CCOC(=O)Cn1cc(C=O)c2ccccc21 | -2% | -1 | 0% | -7%[1.84 µM] | 4%
CN(CCc1ccccc1)C(=O)c1cc(COc2ccc(F)cc2Cl)on1 | 13% | -2 | 3% | 13µM* | -3%
CCN(CC)c1ccc(NC(=O)c2ccccc2F)cc1 | 40µM* | 6 | 11% | -14% | -2%
Cc1ccc2nc(-c3ccc(C)c(NC(=O)COc4ccc(Cl)cc4)c3)oc2c1 | nt | nt | nt | 8% | nt
SMILES | p53 reactivator | IL-2 act | Mito fusion act | BRCA1 expr up | TCR act
CCOC(=O)C1=C(COC(=O)c2cccc(N(C)C)c2)NC(=O)NC1C (stereo not given) | 18% | -4 | -6% | 4.5µM* | -7%
COc1ccc(C(=O)N2c3ccccc3C(=O)OC2c2ccc3c(c2)OCO3)cc1 (stereo not given) | ? | -2 | -1% | 11µM* | 1%
CN1CCS/C1=C/C=C1\SC(=S)N(CC(=O)O)C1=O | 2% | -1 | 5% | 3% | 2%
O=C(Cc1cccs1)N/N=C/C(Cl)=C/c1ccccc1 | 10% | 1 | -6% | 5.6µM* | -3%
CC(=O)Nc1ccc(NC(=O)c2oc3ccc4c(c3c2C)C(=O)CC(C)(C)O4)cc1 | nt | nt | nt | 89% | nt
Cc1cc(/C=C2\C=Cc3ccccc32)cc(C)c1[N+](=O)[O-] | nt | nt | nt | -44% | nt
CSc1ccccc1NC(=O)c1ccc(N2CCCC2=O)cc1 | ? | 1 | 2% | 10µM* | -2%
CCn1c(COc2ccccc2)nc2ccccc21 | ? | 1 | -1% | 102% | -1%[46.1 µM]
O=C(c1ccc(CSc2ccc(Cl)cc2)cc1)N1CCCC1 | 2% | 0 | -2% | 10µM* | 6%
O=C(CSCc1ccco1)N1CCc2ccccc21 | ? | 0 | 11% | 2.5µM* | 2%
O=C(COc1ccc(-c2ccccc2)cc1)N1CCCC1 | -3% | -2 | 2% | 13µM* | -1%
Cc1ccc(C)c2[nH]c(=O)c(CN(Cc3ccco3)C(=O)Nc3ccccc3)cc12 | -1% | -1 | 14µM* | -8% | -2%
CCCCCOc1ccc(C(=O)N(Cc2ccccc2)C2CCS(=O)(=O)C2)cc1 (stereo not given) | nt | nt | 3% | nt | nt
COc1ccc(NC(=O)c2ccccc2)c([N+](=O)[O-])c1 | 9% | 1 | 6% | 7.9µM* | -67%
C1=C(c2cc3ccccc3cn2)CCCC1 | ? | 1 | nt | 10µM* | -6%
Cc1ccc(-c2cc(=O)c3cc(F)ccc3[nH]2)cc1 | ? | 0 | -1% | -13% | 1%
CCN(C)c1ccc(/C=C/c2ccnc3ccccc23)cc1 | nt | nt | nt | 67% | nt
CCC(=O)N1CCc2cc(S(=O)(=O)CCC(=O)N3CCN(c4cccc(C)c4)C(C)C3)ccc21 (stereo not given) | nt | nt | nt | -31% | nt
CC(=O)O[C@H]1CC2(C)[C@@H](C[C@@H](O)[C@H]3[C@@]4(C)CC[C@@H](O)[C@@H](C)[C@@H]4CC[C@@]32C)C1=C(CCC=C(C)C)C(=O)O (stereo not given in full) | nt | nt | -1% | nt | nt
OC(c1ccccc1)c1ncc(-c2ccccc2Cl)[nH]1 (stereo not given) | nt | 1 | nt | 10µM* | nt
Cc1cccc(/C(N)=N/OC(=O)CCc2ccccc2)c1 | 30% | 0 | 7% | 13µM* | 0%
CCCCn1cnc2cc(NCc3ccccc3Cl)ccc21 | nt | nt | nt | 9% | nt
O=C(c1ccco1)N1CCN(c2ccc(Cl)c(Cl)c2)CC1 | nt | 1 | nt | 13µM* | nt
COc1ccc(-c2ccc(-c3nnn(CC(=O)N4CCOCC4)n3)cc2)cc1 | nt | 0 | 0% | 1.4µM* | 0%
Cc1ccc(-c2cc(C(=O)NCc3cccs3)no2)cc1 | ? | -1 | 1% | 4.5µM* | 1%
CCc1ccc(NC(=O)Nc2ccon2)cc1 | ? | 0 | -3% | 3.2µM* | 2%
C=CCNC(=O)CCc1nnc(C2(c3ccc(Cl)cc3)CCC2)o1 | ? | 0 | 9% | 13µM* | 11%
S=C(c1ccc(-c2ccc(Cl)c(Cl)c2)o1)N1CCOCC1 | ? | -2 | 12% | ? | nt
Cc1ccc(C2CCN(C(=O)Nc3ccccc3)C2)cc1 (stereo not given) | ? | 0 | -1% | 5µM* | -2%
Cc1c(/C=N/NC(N)=O)c2ccccn2c1C(=O)c1ccc(F)cc1 | 2% | ? | 5% | -34% | -9%[46.1 µM]
